In article PMC4336329 (PLoS ONE, 2015):
About 14,000 (4.5%) of roughly 310,000 compounds showed an effect of 50% or more. Effects have a minus sign here. The list comes from a sample in which strong results are over-represented; it also holds similar structures and randomly drawn compounds.

These compounds were tested against human ether-à-go-go-related gene (hERG) potassium channel (human, UniProt Q12809) (assay: primary screen, population patch clamp on CHO cells stably expressing hERG; higher = less effect of the substance).
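Also: peak tail current of the secondary pulse compared with the same well before compound.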

human ether-à-go-go-related gene (hERG) potassium channel, sequence (Q12809 whole entry, looked up): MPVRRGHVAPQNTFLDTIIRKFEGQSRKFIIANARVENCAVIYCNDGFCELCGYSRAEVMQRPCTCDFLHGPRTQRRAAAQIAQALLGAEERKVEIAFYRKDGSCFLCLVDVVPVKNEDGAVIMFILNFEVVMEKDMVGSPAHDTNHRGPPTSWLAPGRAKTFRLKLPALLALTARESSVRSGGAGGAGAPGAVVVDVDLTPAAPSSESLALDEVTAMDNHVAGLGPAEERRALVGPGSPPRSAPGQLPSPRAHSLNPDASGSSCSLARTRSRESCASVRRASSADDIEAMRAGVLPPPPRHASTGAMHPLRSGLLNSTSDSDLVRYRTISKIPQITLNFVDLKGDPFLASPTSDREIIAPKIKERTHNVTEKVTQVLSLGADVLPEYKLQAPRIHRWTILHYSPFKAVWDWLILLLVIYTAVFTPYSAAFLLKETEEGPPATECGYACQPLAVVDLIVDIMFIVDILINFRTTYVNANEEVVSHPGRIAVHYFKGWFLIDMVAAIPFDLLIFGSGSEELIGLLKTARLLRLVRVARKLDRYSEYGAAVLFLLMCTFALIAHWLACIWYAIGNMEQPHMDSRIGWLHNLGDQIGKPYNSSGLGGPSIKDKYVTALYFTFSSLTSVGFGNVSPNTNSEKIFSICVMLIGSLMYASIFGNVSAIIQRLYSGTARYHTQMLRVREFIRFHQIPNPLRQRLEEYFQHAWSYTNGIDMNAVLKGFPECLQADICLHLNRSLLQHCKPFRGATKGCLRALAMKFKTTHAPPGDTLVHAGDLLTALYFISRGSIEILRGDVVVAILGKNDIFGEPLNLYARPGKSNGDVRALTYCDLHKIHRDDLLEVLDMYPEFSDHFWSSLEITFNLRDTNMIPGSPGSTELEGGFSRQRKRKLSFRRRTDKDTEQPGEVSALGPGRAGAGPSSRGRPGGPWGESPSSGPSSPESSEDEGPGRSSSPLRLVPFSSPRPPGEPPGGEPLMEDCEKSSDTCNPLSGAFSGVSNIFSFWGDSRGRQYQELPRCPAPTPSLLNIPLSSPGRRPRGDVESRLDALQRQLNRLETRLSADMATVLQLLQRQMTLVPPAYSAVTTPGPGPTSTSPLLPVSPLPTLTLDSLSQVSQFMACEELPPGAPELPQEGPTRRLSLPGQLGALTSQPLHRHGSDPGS

Compound | hERG current change (%, negative = inhibition) at 10uM
O=C(COc1ccccc1)N1CCN(S(=O)(=O)c2cccs2)CC1 | -31%
COc1ccc(CN2CCN(C(=O)c3cccc4ccccc34)CC2)c(OC)c1OC.O=C(O)C(=O)O | 11.9%
O=C(OCC(=O)N1CCCc2ccccc21)c1cccc(C(F)(F)F)c1 | -6.7%
N#Cc1ccc(OCC(=O)N2CCN(C(=O)c3ccco3)CC2)cc1 | -71%
CCc1cc(=O)oc2c3c(cc(OCC(=O)NCc4ccncc4)c12)OC(C)(C)CC3 | -34.4%
CCOc1ccc(NC(c2ccccn2)c2oc(CO)cc(=O)c2O)cc1 (stereo not drawn) | 5.43%
Cc1ccc(Nc2cccccc2=O)cc1 | -4.5%
COc1cccc(-c2nn(-c3ccccc3)cc2CNC(C)Cn2cncn2)c1 (stereo not drawn) | -42.5%
O=C(CSc1nnc(Cn2cnc3ccccc32)o1)c1ccccc1 | -7.21%
O=C(NCC(c1ccco1)N1CCc2ccccc2C1)c1cccc([N+](=O)[O-])c1 (stereo not drawn) | -67.2%
COc1ccc(OC)c(N(CC(=O)NCC2CCCO2)S(=O)(=O)c2ccccc2)c1 (stereo not drawn) | 8.03%
CCOC(=O)C1(Cc2cccc(OC)c2)CCN(Cc2ccc(C)s2)CC1 | -67.1%
COc1ccc(NC(=O)/C(C#N)=C\c2ccc(OCc3ccc(C(=O)O)cc3)c(OC)c2)cc1 | 3.69%
c1ccc(-c2nnsc2Sc2ccccn2)cc1 | 3.35%
Cn1c(=O)cc(SCC(=O)N2CCC3(CC2)OCCO3)c2ccccc21 | -1.64%
O=c1[nH]nc(Cc2ccc(Cl)cc2)c2ccccc12 | 8.04%
Cc1ccc(-n2c(SCn3nnc4ccccc4c3=O)nnc2-c2cccnc2)c(C)c1 | -39.3%
O=C(COc1ccc2ccc(=O)oc2c1)NC1CCCCC1 | 1.43%
O=C(N1CCOCC1)N1CCN(S(=O)(=O)N2CCOCC2)CC1 | 11.3%
Clc1ccc(-c2cn3nc4c(nc3n2)CCCC4)cc1 | -15.3%
COc1ccc(NC(=O)c2ccc(-c3ccc(-c4noc(C)n4)cc3C)cc2)cc1N1CCN(C)CC1.Cl | -76%
Cc1ccc(S(=O)(=O)N(C)C)cc1-n1c(SCC(=O)Nc2ccc(F)cc2Cl)nc2ccccc2c1=O | 0.00438%
Cc1cc(C)cc(OCc2ccc(C(=O)NN)o2)c1 | 14.2%

Compound | hERG current change (%, negative = inhibition) at 10uM
O=C(N/N=C/c1cccnc1)c1cc(Br)ccc1O | 30.5%
O=C(NCCc1ccc(Cl)cc1)/C(=C/c1cccnc1)NC(=O)c1ccccc1 | -70.9%
CSc1ccc(CNC(C)C(O)c2ccccc2)cc1.Cl (stereo not drawn) | -51.4%
CC(C)C[C@H]1CN=C(Nc2ccccc2)N1CCC1CCCCC1 | -61.5%
COc1ccc(Oc2ccc(C(F)(F)F)cc2NC(=O)c2ccc(OC)cc2)cc1 | 12.5%
O=C(CC(c1ccccc1)c1cc(Cl)ccc1O)NCCN1CCOCC1 (stereo not drawn) | -42.1%
CCN(C(=O)c1cc2c(=O)[nH]c3ccc(C)cc3c2s1)c1ccc(OC)cc1 | 9.09%
CCC(=O)N(Cc1cc2ccc(C)cc2n2nnnc12)C1CCCCC1 | -32.3%
CC(=O)Nc1ccc(S(=O)(=O)N2CCC(N3CCCC3)CC2)cc1 | 13.2%
O=C(Nc1nc(N2C(=O)c3ccccc3C2=O)n(-c2ccccc2)n1)c1ccc(Cl)cc1 | -7.9%
Nc1nc(N)nc(-c2cc(O)ccc2O)n1 | 10.3%
O=C1CC(N2CCN(C3CCc4ccccc4C3)CC2)C(=O)N1c1ccccc1 (stereo not drawn) | -64.6%
CN1OC(COC(=O)c2ccc(Cl)cc2)CC1c1ccccc1 (stereo not drawn) | -4.56%
Cl.OC(COc1cccc(OCC(O)CN2CCOCC2)c1)CN1CCOCC1 (stereo not drawn) | 7.41%
O=C(O)c1ccc(N2C(=O)CC(N3CCN(c4ccc(Cl)cc4)CC3)C2=O)cc1 (stereo not drawn) | 6.79%
COc1cc(/C=C/C(=O)N(Cc2ccccc2)c2ccccn2)cc(OC)c1OC | -23.2%
O=C(CC(Nc1ccccc1)C(=O)O)c1ccccc1 (stereo not drawn) | 11.2%
CCCCOC(=O)C1=C(C)Nc2ncnn2C1c1ccc(OC)c(OC)c1OC (stereo not drawn) | -18.3%
CC(=O)c1cccc(Nc2cc(C)nc3ccc(C)cc23)c1.Cl | -65.2%
COc1ccc(Nc2ccnc3ccccc23)cc1.Cl | -33.8%
Cc1ccc(C(=O)N/C(=C\c2ccc(F)cc2)C(=O)NCCCn2ccnc2)cc1 | -77.5%
O=C(CN1CCCCC1)Nc1cccc(Oc2ccccc2)c1 | -50.7%
CCC(CC)C(=O)Nc1ccc(-c2cn3cccnc3n2)cc1 | 4.74%

Compound | hERG current change (%, negative = inhibition) at 10uM
CCOC(=O)N1CCN(C(=O)Cn2ccc3c(OC)cccc3c2=O)CC1 | 6.78%
CCOc1cc2c(cc1OCC)C(C(=O)O)C(c1cc(OC)c(OC)c(OC)c1)N(C)C2=O (stereo not drawn) | 3.02%
Cc1ccccc1NC(=S)N(CCCN1CCCCC1)Cc1ccco1 | -45.4%
COc1ccc(C2SCC(=O)N2c2c(C)n(C)n(-c3ccccc3)c2=O)cc1OC (stereo not drawn) | 13.6%
COc1ccc([C@H]2CC(=O)C=C(c3cccc(C(F)(F)F)c3)C2)cc1 | -14.4%
COCCCNC(=S)Nc1ccc2nc3n(c(=O)c2c1)CCCCC3 | 7.89%
CC(C)NC(=O)CSc1nc2[nH]ncc2c(=O)[nH]1 | 15.6%
Cc1cc(CN2CCN(CC(=O)Nc3cc(C(F)(F)F)ccc3-n3cncn3)CC2)no1 | -69.8%
COc1ccc(CNC(=O)CN(c2cccc(OC)c2)S(C)(=O)=O)cc1 | 2.47%
CCN(CC(=O)NCCc1ccc(F)cc1)Cc1nc2ccccc2c(=O)[nH]1 | -50.7%
CCOc1ccc(Oc2ccc(C(F)(F)F)cc2NC(=O)C2=COCCO2)cc1 | 13.6%
CCOC(=O)c1c(C)nsc1NC(=O)C1CCCCC1 | 17.3%
COc1ccc(OC)c(NC(=O)CSc2nc3ccccc3c(=O)n2CCNC(C)=O)c1 | -2.83%
Cl.O=C(CCN1CCOCC1)c1ccccc1 | 3.53%
N#Cc1ccccc1Oc1ccccc1C=O | -16.8%
Cc1cc(NC(=O)c2nn3cccnc3c2Cl)no1 | 6.12%
CCOc1ccc(CN2CCN(CC3CC3)CC2CCO)cc1 (stereo not drawn) | -67.1%
Cc1cccn2c(=O)c(C=O)c(N3CCN(c4ccc(F)cc4)CC3)nc12 | -22.1%
Cc1ccc(CC(=O)O/N=C(\N)Cc2ccc([N+](=O)[O-])cc2)cc1 | 0.827%
Cc1cc(SCC(=O)NCCC2=CCCCC2)nc2ccccc12 | -10.9%
Cc1ccc(Sc2ccc(NC(=O)CCl)cc2)c(C)c1 | 12.5%
COc1ccc(C)cc1NC(=O)CN1CCN(C/C=C/c2ccccc2)CC1 | -78.3%
CC(=O)Nc1ccccc1-c1nn[nH]n1 | 0.73%

Compound | hERG current change (%, negative = inhibition) at 10uM
O=C(NCc1ccco1)c1ccc(F)c(S(=O)(=O)N2CCCCC2)c1 | -11.3%
O=C(Nc1ccccc1Cl)c1cc(S(=O)(=O)N2CCCCC2)ccc1N1CCOCC1 | -39.7%
COc1ccc(Br)c(-c2nnc(CS(=O)(=O)c3ccccc3)o2)c1 | -29.3%
Cc1cc(OCc2nc3ccccc3s2)ccc1N | -1.17%
O=C(OCn1nnc2ccccc2c1=O)c1ccc2c(=O)n3c(nc2c1)CCC3 | -7.06%
Cc1ccc2c(c1)cc(CN(Cc1cccnc1)C(=O)c1ccccc1)c1nnnn12 | -78%
CCOC(=O)c1c(NC(=S)Nc2ccccc2)sc2c1CCN(C)C2 | -74.2%
Oc1ccccc1Nc1ccccn1 | 6.88%
O=C(NNC(=O)c1ccc(Cl)cc1Cl)c1ccncc1 | 17%
O=C(Nc1ccccc1N1CCN(C(=O)c2ccc(Cl)cc2)CC1)c1ccc(Br)cc1 | -41.5%
N#Cc1c(-c2ccccc2)nc(SCC(=O)Nc2ccc(OC(F)(F)Cl)cc2)[nH]c1=O | 28.5%
Cn1nc(C(=O)N2CCN(C(c3ccccc3)c3ccccc3)CC2)c2ccccc2c1=O | -35.2%
Cc1cc(S(=O)(=O)N2CCN=C2c2ccccc2)ccc1F | 7.23%
O=C(c1ccco1)N1CCN(c2ccc(Cl)c(Cl)c2)CC1 | -29.7%
COc1cccc(CNC(=O)CCC2CCCN(C(=O)c3ccc(OC)c(F)c3)C2)c1 (stereo not drawn) | -9.79%
Cc1cccc(OCCCCNCc2ccccc2)c1.O=C(O)C(=O)O | -38.1%
Nc1c2c(nc3ccccc13)CSCC2 | -57.3%
CNC(=S)N1CCN(c2ccccc2OC)CC1 | 7.94%
COC(=O)c1c(NC(=O)CSc2nccn2C)sc(C)c1C | -15.8%
CC(C)OCCCN(C)C1CCN(S(=O)(=O)c2csc(C(N)=O)c2)CC1 | 13.1%
O=C(c1cc2ncc(CCCl)cn2n1)N1CCCCCC1 | 8.53%
